Experimental data reported in PubChem BioAssay.

What was measured:
[1] = system: Human papillomavirus type 1a protein E7 (residues 44-93); test: small molecules binding HPV E7 44-93 – biochemical, small-molecule microarray, residues 44-93, 635 nm fluorescence, primary screen (AID 1108); conditions: fluorescence 635 nm, higher = more signal;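 also: E7 fragment applied at 1 µg/mL in TBST for 1 h at 4 C; score combines spot fluorescence with its signal to noise ratio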
[2] = hepatitis C replication reporter changes, two-sided – Huh7 cells, luciferase reporter, HCV replication inhibitor project, primary screen (AID 1109); conditions: Huh7 HCV replicon luciferase reporter, 48 h; higher = more signal;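 also: huh7 hepatoma cells harbouring a luciferase neomycin HCV replicon reporter; luciferase luminescence as measure of HCV replicon replication; test concentration not given here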
[3] = biological target: Left-right determination factor 2 (Homo sapiens) (UniProt O00292); test: small molecules binding LEFTY2 protein – biochemical, small-molecule microarray, 635 nm fluorescence scan, primary screen (AID 1110); conditions: higher = more signal
Sequence of Left-right determination factor 2 (Homo sapiens) (O00292 whole entry, looked up): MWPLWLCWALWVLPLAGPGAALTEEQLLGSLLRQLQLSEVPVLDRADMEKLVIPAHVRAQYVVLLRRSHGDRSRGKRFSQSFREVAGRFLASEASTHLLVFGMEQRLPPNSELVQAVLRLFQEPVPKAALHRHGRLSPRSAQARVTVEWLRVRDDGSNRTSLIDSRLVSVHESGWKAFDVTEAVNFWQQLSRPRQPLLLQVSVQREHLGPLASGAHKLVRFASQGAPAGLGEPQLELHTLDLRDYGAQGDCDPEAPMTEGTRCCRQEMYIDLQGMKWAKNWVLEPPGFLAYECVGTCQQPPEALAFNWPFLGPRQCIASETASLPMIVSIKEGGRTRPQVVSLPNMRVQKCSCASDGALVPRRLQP

[4] = biological target: Calmodulin-1 (Homo sapiens) (UniProt P0DP23); test: small molecules binding calmodulin-1 with EGTA – biochemical, small-molecule microarray, Cy5-labelled CALM1, profiling panel (AID 1111); conditions: Cy5-CALM1 binding fluorescence, higher = more signal;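 also: labelled calmodulin applied in Tris saline Tween buffer holding calcium plus EGTA and DTT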
[5] = biological target: Calmodulin-1 (Homo sapiens) (UniProt P0DP23); test: small molecules binding Ca-loaded calmodulin-1 – biochemical, small-molecule microarray, Cy5-labelled CALM1, plus calcium, artefact control for SMM control-protein annotation, profiling panel (AID 1112); conditions: Cy5-CALM1 binding fluorescence, higher = more signal;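 also: score merges spot fluorescence with signal to noise from triplicate slides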
[6] = probe aWnt5a binding to arrayed compounds – biochemical, biotinylated probe, 635/667 nm fluorescence, primary screen (AID 1113); conditions: small-molecule microarray, higher = more signal;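 also: score merges 667 nm fluorescence intensity with signal-to-noise per printed feature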
[7] = probe aShh binding to arrayed compounds – biochemical, biotinylated probe, 635/667 nm fluorescence, primary screen (AID 1114); conditions: small-molecule microarray, higher = more signal;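 also: probe is biotin-labelled aShh protein from a stem cell growth factor screen; measures binding of labelled protein to compounds printed on the slide; score merges feature fluorescence at 667 nm with signal-to-noise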
[8] = probe aNog binding to arrayed compounds – biochemical, biotinylated probe, 635/667 nm fluorescence, primary screen (AID 1115); conditions: small-molecule microarray, higher = more signal;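 also: probe is biotinylated aNog protein used at 0.15 µg/mL for 1 h at 4 C; z-score combines 667 nm fluorescence of each spot with its signal to noise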
[9] = biological target: Torsin-1A-interacting protein 1 (Homo sapiens) (UniProt Q5JTV8); test: compound microarray binding of lysate hLAP1 – cell lysate, small-molecule microarray, COS7 lysate, 635/667 nm fluorescence, primary screen (AID 1116); conditions: 635 nm fluorescence, higher = more signal
Sequence of Torsin-1A-interacting protein 1 (Homo sapiens) (Q5JTV8 whole entry, looked up): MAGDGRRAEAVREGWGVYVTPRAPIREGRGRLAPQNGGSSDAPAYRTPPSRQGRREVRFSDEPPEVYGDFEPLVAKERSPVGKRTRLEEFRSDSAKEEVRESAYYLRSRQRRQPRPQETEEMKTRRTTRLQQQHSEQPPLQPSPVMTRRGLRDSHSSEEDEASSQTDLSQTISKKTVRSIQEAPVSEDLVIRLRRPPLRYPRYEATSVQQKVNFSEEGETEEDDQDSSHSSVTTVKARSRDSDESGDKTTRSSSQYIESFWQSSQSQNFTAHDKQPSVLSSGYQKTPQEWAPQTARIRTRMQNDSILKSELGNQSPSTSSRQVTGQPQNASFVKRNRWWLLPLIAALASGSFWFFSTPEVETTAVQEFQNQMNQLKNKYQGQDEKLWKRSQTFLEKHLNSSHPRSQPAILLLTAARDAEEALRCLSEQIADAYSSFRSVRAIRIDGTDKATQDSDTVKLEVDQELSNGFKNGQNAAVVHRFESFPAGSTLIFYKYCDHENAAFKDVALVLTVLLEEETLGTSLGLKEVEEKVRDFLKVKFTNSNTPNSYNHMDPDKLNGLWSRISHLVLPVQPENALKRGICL

[10] = biological target: Alpha-bungarotoxin (Bungarus multicinctus) (UniProt P60615); test: compounds binding labelled alpha-BTX control protein – biochemical, small-molecule microarray, Alexa647 label, 635/667 nm fluorescence, artefact control for SMM control protein annotation, profiling panel (AID 1117); conditions: alpha-BTX-A647 binding fluorescence, higher = more signal
Sequence of Alpha-bungarotoxin (Bungarus multicinctus) (P60615 whole entry, looked up): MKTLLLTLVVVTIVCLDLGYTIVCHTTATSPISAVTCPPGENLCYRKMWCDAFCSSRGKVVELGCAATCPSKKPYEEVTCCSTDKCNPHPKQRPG

SMILES | composite z-score [1] | z-score [2] | composite z-score [3] | composite z-score [4] | composite z-score [5] | composite z-score [6] | composite z-score [7] | composite z-score [8] | composite z-score [9] | composite z-score [10]
CN(C)C(=O)[C@@]1(Cc2ccccc2N=[N+]=[N-])N=C(c2ccc(OCCCO)cc2)O[C@H]1c1ccccc1 | 0.0896 | -2.52 | 0.123 | 2.4 | 1.09 | 0.103 | -0.0022 | -0.743 | 1.32 | 2.17
CCOC(=O)C1=C[C@@H](C(C)(C)C)N(S(=O)(=O)c2ccc(C)cc2)[C@H]1c1ccc(C)cc1 | 0.974 | -1.04 | 0.424 | 1.81 | -0.0354 | 0.0479 | -0.0709 | 1.27 | 0.229 | 1.11
COc1ccc(C(O)C2C=CC3C(=O)N(c4ccccc4)C(=O)C3N2Nc2ccccc2)cc1 (stereo not given) | 1.39 | -0.454 | -0.13 | 0.553 | 0.147 | 0.0102 | -0.0243 | 0.36 | 0.272 | 2.13
COc1cc(NN2C(C(O)c3ccccc3)C=CC3C(=O)N(C)C(=O)C32)cc(OC)c1OC (stereo not given) | 1.35 | -0.928 | 0.222 | 0.533 | -0.171 | 0.0437 | 0.151 | 0.521 | 0.891 | 0.544
Cc1ccc(S[C@]2(C(=O)NCC(C)C)CC(=O)N(C3Cc4ccccc4C3)[C@@H]2c2ccc(CO)cc2I)cc1 | -0.117 | -1.33 | -1.2 | -0.257 | 0.27 | -0.125 | -0.368 | 0.0862 | 0.273 | -0.324
CCOC(=O)C[C@H]1[C@H](OC(=O)c2cc3ccccc3oc2=O)[C@@H](NC(=O)c2ccc3ccccc3c2)c2cc(OCCCO)ccc2N1C(=O)Cc1ccc(OC)cc1 | 1.16 | -1.6 | 0.763 | 0.31 | -0.239 | -0.0648 | 0.0588 | -0.0047 | 0.546 | 0.259
CCCCCN1CC=CC23O[C@@H]4/C=C\CCC(C)OC(=O)C4[C@H]2C(=O)N(CCCCCCO)[C@@H]3C1=O (stereo not given in full) | 0.342 | 0.499 | -0.78 | -0.384 | 0.369 | -0.202 | -0.0146 | -0.12 | 0.171 | -0.267
C=C(CCCC)C(=O)CC[C@H](OC(=O)c1ccccc1-c1ccccc1C(=O)O)c1ccccc1OCCO | 0.166 | -2.31 | -0.171 | -0.378 | -0.814 | -0.0944 | 0.318 | 0.397 | 0.442 | 0.26
CN(C)C(=O)[C@@]1(Cc2ccccc2)COC(c2ccc(OCCCO)cc2)=N1 | -0.112 | -1.4 | -0.906 | 0.153 | 0.369 | -0.319 | 0.0526 | -0.646 | 2 | -0.579
O=C1O[C@H](c2ccccc2)[C@H](c2ccccc2)N2[C@H]1[C@@H](C(=O)Nc1nc3ccccc3s1)[C@]1(C(=O)Nc3ccc(C#CC4=CCCCC4)cc31)[C@H]2c1ccc(O)cc1 | 1.38 | -0.832 | 0.0561 | 1.18 | 0.366 | -0.0203 | 0.0465 | 0.178 | 1.17 | 1.4
COc1ccc([Si](C)(C)[C@@H]2[C@@H](CC(=O)N3Cc4ccccc4C[C@H]3CO)O[C@]3(C(=O)N(Cc4ccc(N5CCC5=O)cc4)c4ccccc43)[C@H]2C)cc1 | 1.02 | -3.58 | 0.759 | 1.04 | -0.0245 | -0.124 | -0.16 | -0.388 | 1.24 | 0.963
[N-]=[N+]=Nc1ccccc1C[C@@]1(C(=O)O)N=C(c2ccc(OCCCO)cc2)O[C@@H]1c1ccccc1N=[N+]=[N-] | 1.26 | -1.26 | 0.0656 | 2.45 | 1.12 | -0.034 | 0.108 | 1.27 | 1.79 | 1.32
COc1ccc(C(=O)Nc2cccc(CN3C(=O)[C@]4(O[C@H](CCn5cc([C@H](O)c6ccccc6)nn5)[C@@H]([Si](C)(C)c5ccc(OC)cc5)[C@@H]4C)c4ccccc43)c2)cc1 | 1.38 | -5.19 | 0.126 | -0.0002 | -0.614 | -0.13 | -0.0793 | 0.189 | 0.361 | 1.09
C=CC1c2cc(O)c(OC)cc2CCN1Cc1ccc([N+](=O)[O-])o1 (stereo not given) | 0.0967 | 0.366 | -0.54 | 1.15 | 1.18 | 0.0306 | 0.13 | 0.57 | 1.82 | 0.899
CC1CC/C=C\[C@H]2OC34C=CCN(C(C)(C)C)C(=O)[C@H]3N(C(CO)C(C)C)C(=O)[C@@H]4C2C(=O)O1 (stereo not given in full) | -1.26 | 0.434 | 0.272 | -0.745 | -0.554 | -0.0882 | 0.0469 | -0.316 | 0.952 | -0.62
C=CCN1C(=O)[C@]2(O[C@H](CCO)[C@@H]([Si](C)(C)c3ccc(OC)cc3)[C@@H]2C)c2cc(N3C(=O)COc4ccccc43)ccc21 | 1.32 | -5.2 | 0.181 | 0.966 | 0.325 | -0.0134 | -0.0858 | 0.0599 | -0.0988 | 0.429
CC(C)c1ccc(NN2C(C(O)Cc3ccccc3)C=CC3C(=O)N(c4ccccc4)C(=O)C32)cc1 (stereo not given) | 1.33 | 0.843 | 0.126 | 2.05 | 0.744 | -0.0819 | 0.23 | 1.53 | 0.98 | 1.06
CCCC=C(CCC)[C@@H](NC(=O)CCc1ccccc1)c1ccc(C(F)(F)F)cc1 | 1.36 | -1.51 | -0.203 | 1.58 | 1.03 | 0.451 | 0.93 | 0.555 | 1.11 | 1.23

SMILES | composite z-score [1] | z-score [2] | composite z-score [3] | composite z-score [4] | composite z-score [5] | composite z-score [6] | composite z-score [7] | composite z-score [8] | composite z-score [9] | composite z-score [10]
COC(=O)C(CC#Cc1ccc2c(c1)[C@]1(C(=O)N2)[C@H](c2ccc(OCCO)cc2)N2[C@H](c3ccccc3)[C@H](c3ccccc3)OC(=O)[C@H]2[C@@H]1C(=O)N1CCN(c2ncccn2)CC1)C(=O)OC | 0.233 | -1.49 | 1.28 | 1.48 | 0.43 | -0.0286 | 0.214 | -0.889 | 1.2 | 1.3
[N-]=[N+]=NCc1ccccc1[C@@H]1OC(c2ccc(OCCCO)cc2)=N[C@]1(Cc1ccccc1)C(=O)NCCN1CCOCC1 | 1.42 | -2.37 | 0.133 | 1.2 | 0.558 | 0.0825 | 0.1 | 0.684 | 0.946 | 0.63
C[C@]1(C(=O)O)c2ccccc2C(=O)N(Cc2ccc(OC(F)(F)F)cc2)[C@H]1c1ccc(CO)cc1 | -0.829 | -0.102 | -0.618 | 1.03 | 0.714 | -0.129 | 0.147 | 0.265 | 0.703 | 1.56
CN(C)CCCCNC(=O)[C@H]1C[C@H]2C(=O)N[C@@H](CCCC[N+](C)(C)C)C(=O)N2[C@H]1c1ccc(O)cc1 | -1.55 | -0.027 | -0.0658 | -0.0691 | -0.441 | -0.208 | -0.2 | -0.253 | -0.511 | 0.15
CC(C)C[C@@H]1NC(=O)[C@H]2C[C@@H](C(=O)NCCCCCN)[C@@H](c3cccc(OCCO)c3)N2C1=O | -1.01 | 0.335 | -0.0189 | 0.331 | 0.422 | -0.103 | -0.138 | -0.157 | 2.08 | 1.03
CC(C)C(=C=CC[C@@H](O)c1cccc(OCCO)c1)C[C@@H](O)COCc1ccccc1 | -0.83 | -0.0464 | 0.136 | 0.275 | 0.265 | -0.141 | 0.0469 | -0.298 | 0.0535 | 0.0211
C=C[C@@H](OC)[C@H](OC(=O)Nc1ccc(SC)cc1)c1ccc(OCCO)cc1 | 1.44 | 0.462 | 0.0128 | 0.469 | -0.0827 | -0.0735 | 0.0639 | 0.36 | 1.03 | 1.36
O=C1N(CCS(=O)(=O)c2ccccc2)Cc2ccccc2[C@@H]2OC(c3ccc(OCCCO)cc3)=N[C@]12CCS(=O)(=O)c1ccccc1 | 1.48 | -0.0756 | 1.14 | 1.23 | -0.104 | 0.104 | 0.0898 | 0.445 | 1.72 | 0.821
COCCOC(=O)N1C(=O)[C@@]2(c3cc(C#CCNC(N)=O)ccc31)[C@H](c1ccc(OCCO)cc1)N1[C@H](c3ccccc3)[C@H](c3ccccc3)OC(=O)[C@H]1[C@@H]2C(=O)NC[C@H](O)c1ccccc1 | 1.26 | -0.711 | 0.799 | 1.22 | 0.226 | -0.0792 | -0.138 | 1.21 | 0.878 | 1.61
COc1ccc(C(O)C2C=CC3C(=O)N(c4ccccc4)C(=O)C3N2Nc2ccccc2F)cc1 (stereo not given) | 0.726 | -0.139 | -0.591 | 0.528 | 0.062 | -0.0991 | 0.0062 | 0.853 | 0.982 | 1.01
Cc1cccc([C@H]2C[C@H]3C(Br)=C[C@@H]2C(=O)[C@]32CO2)c1 | -0.97 | -2.5 | 0.174 | -0.206 | -0.41 | -0.18 | -0.341 | -0.0784 | -0.188 | 0.106
O=C1C[C@@](C(=O)NCc2ccccc2)(c2ccc([N+](=O)[O-])cc2)[C@@H](c2ccc(CO)cc2I)N1CC12CC3CC(CC(C3)C1)C2 | 1.39 | -3.32 | 0.591 | 0.387 | 0.0818 | -0.0529 | -0.152 | -0.131 | 0.903 | 1.02
C=C(C)[C@@H]1CC=C(C(O)C2C=CC3C(=O)N(c4ccccc4)C(=O)C3N2Nc2ccc(C#N)cc2)CC1 (stereo not given in full) | 1.47 | -0.768 | 0.0506 | 1.75 | 0.424 | -0.0431 | 0.0469 | 1.5 | -0.243 | 1.92
COc1cccc(/C=C(\C#N)C(=O)Nc2c(C)n(C)n(-c3ccccc3)c2=O)c1 | 1.11 | -0.479 | 0.303 | 1.27 | 0.0209 | -0.0894 | -0.223 | -0.0899 | 0.569 | 1.19
C=CCNC(=O)[C@H]1[C@@H]2C(=O)O[C@@H](c3ccccc3)[C@@H](c3ccccc3)N2[C@@H](c2ccc(OCCO)cc2)[C@]12C(=O)Nc1ccc(C#CCNC(N)=O)cc12 | 0.0863 | -0.587 | 0.192 | 1.41 | 1.15 | -0.0009 | 0.163 | 0.85 | 0.311 | 2.07
C=C[C@H](C)[C@H](OC(=O)Nc1ccc(OC)cc1)c1ccc(OCCO)cc1 | -0.562 | 0.0055 | -2.08 | -1.39 | -0.0296 | -0.222 | -0.0553 | -0.142 | -0.18 | -1.79
COC(=O)[C@@]1(Cc2ccccc2CN=[N+]=[N-])N=C(c2ccc(OCCCO)cc2)O[C@H]1c1ccccc1 | 0.155 | -3.09 | -0.59 | -0.426 | 0.161 | 0.0101 | -0.0375 | 1.48 | 1.42 | 0.779
